This is part of a sample that, as a whole, favours compounds with a hit. Of some 83,000 tested, about 20% had one in any assay.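 Values shown are percent growth following 48 h exposure of cells in 96-well plates to a single concentration of compound; below 10 was considered active.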 Unmarked numbers belong to inactive results. Calls of active or inactive are those of the source.
Legend:
Test in all cases: NCI-60 one-dose screen, 48 h (100 = growth as untreated, 0 = no growth, -100 = all killed)
NCI-H23 lung = conditions: 10 µM unless noted
NCI-H226 lung = conditions: 10 µM unless noted
NCI-H322M lung = conditions: 10 µM unless noted
HOP-62 NSCLC = conditions: 10 µM unless noted
NCI-H460 lung = conditions: 10 µM unless noted
HOP-92 NSCLC = conditions: 10 µM unless noted
NCI-H522 lung = conditions: 10 µM
786-0 renal = conditions: 10 µM unless noted
COLO 205 colon = conditions: 10 µM unless noted

SMILES | growth (NCI-H23 lung) | growth (NCI-H226 lung) | growth (NCI-H322M lung) | growth (HOP-62 NSCLC) | growth (NCI-H460 lung) | growth (HOP-92 NSCLC) | growth (NCI-H522 lung) | growth (786-0 renal) | growth (COLO 205 colon)
CCN(CC)c1ccc(/C=C/C(=O)c2cccc(NS(C)(=O)=O)c2)cc1 | 18.7% | 43.1% | 89% | 42.6% | 42.3% | 19.9% | 4.67% (active) | 32.3% | 62.3%
C[C@H]1c2cccc(O)c2C(O)=C2C(=O)[C@]3(O)C(O)=C(C(N)=O)C(=O)[C@@H](N(C)C)[C@@H]3[C@@H](O)[C@@H]21 | 41.5% | 69.2% | 44.2% | 51.8% | 35.9% | 24.3% | 45.4% | 50.7% | 67.8%
COc1cc(/C=N/OC(=O)Nc2ccccc2)cc(OC)c1OC | 107% | 96% | 92.2% | 93.9% | 109% | 74.6% | 86.2% | 103% | 107%
O=C(/C=C/c1ccc([N+](=O)[O-])cc1)c1ccc2c3c(cccc13)CC2 | 67.9% | 66.9% | 78.4% | 53.9% | 38.4% | 55% | 70.4% | 83.9% | 49%
O=C(c1ccc(N2CCOCC2)cc1[N+](=O)[O-])N1CCOCC1 | 97.2% | 97.9% | 111% | 94.8% | 116% | 94.3% | 94% | 102% | 87.1%
COc1cc(/C=C2\SC(N3CCCCC3)=NC2=O)ccc1OCCCCCCOc1ccc(/C=C2\SC(N3CCCCC3)=NC2=O)cc1OC | 5.35% (active) | -20.1% (active) | 48.3% | 6.62% (active) | -45.4% (active) | 32.2% | -11.5% (active) | 50.5% | 0.374% (active)
COc1cccc2c1C(=O)c1c(O)c3c(c(O)c1C2=O)C[C@@](O)(C(C)=O)C[C@@H]3O[C@H]1C[C@H](N)[C@H](O)[C@H](C)O1 | -67.3% (active) | -33.1% (active) | -19.9% (active) | -50.2% (active) | -3.01% (active) | -28% (active) | -89.3% (active) | -9.97% (active) | -85.8% (active)
O=C(NCCCl)NCCN1c2nc3ccccc3cc2Sc2cc3ccccc3nc21 | 39.1% | 63.5% | 107% | 51.7% | 26% | -5.57% (active) | 55.4% | 57.9% | 73.8%
COc1ccc2c(c1)C(=Nc1cc(OC)c(OC)c(OC)c1)C(=O)N2 | 96.6% | 97.1% | 108% | 36.1% | 116% | 56.8% | 89.9% | 104% | 92.5%
Cc1cn(C(C=O)OC(C=O)CO)c(=O)[nH]c1=O (configuration not stated) | 107% | 105% | 106% | 102% | 105% | 104% | 98% | 107% | 109%
COc1ccc2c(c1)[n+](=O)c(/C=C/C(=O)c1cc(OC)c(OC)c(OC)c1)c(C)n2[O-] | 80% | 84.5% | 110% | 94.3% | 81.8% | -22.4% (active) | -60.1% (active) | 67.2% | 32%
COc1ccc2cc(-c3nc4ccccc4[nH]3)c(=O)oc2c1 | 93.1% | 97.5% | 96.3% | 93.9% | 101% | 80.3% | 88.7% | 98% | 119%
COc1cccc(C2=NN(C(C)=O)C(c3cc(OC)c(OC)c(OC)c3)C2)c1 (configuration not stated) | 52% | 90.1% | 77% | 31.5% | -0.923% (active) | -0.613% (active) | -38% (active) | 30% | 22.2%
O=[N+]([O-])c1cc([N+](=O)[O-])c(N2CCCC2)cc1NN=C(c1ccc(O)cc1)c1ccc(O)cc1 | 9.44% (active) | 94.8% | 91.7% | 23.3% | 9.13% (active) | 87.7% | -42% (active) | 0.661% (active) | 30.6%
c1ccc(N2c3nc4ccccc4cc3Sc3cc4ccccc4nc32)nc1 | 93.7% | 84.9% | 83.6% | 90.8% | 111% | 39% | 98.1% | 92.9% | 141%
COc1ccc(C(=O)COc2cccc(/C=C3\COc4ccc5ccccc5c4C3=O)c2)cc1 | 59.5% | 72.7% | 147% | 96.5% | 62% | 33.8% | 44.1% | 83% | 123%
CCCn1c(N)c(C(=O)CNc2ccc(I)cc2)c(=O)[nH]c1=O | 89.8% | 62.7% | 62% | 54.9% | 28.6% | 95.4% | 50.9% | 47.1% | 75.5%
Oc1c(Cl)cc(Cl)c(Cl)c1Cc1c(O)c(Cl)cc(Cl)c1Cl | -0.673% (active) | 18% | -1.98% (active) | 21.5% | 5.9% (active) | -21.7% (active) | -3.33% (active) | 12.2% | 70.3%

From PubChem BioAssay (NCI)
